In ChEMBL document CHEMBL3988442, “University of Dundee, Small-Polar-MMV Screening Library” (2021):
Out of some 48,000 compounds screened, about 13,000 (27%) showed an effect of 50% or more. This is one part of the list.

test system: Wolbachia pipientis; assay: Anti-Wolbachia Cell-Based Screen; type: functional; parameters: scale not given: in the data most compounds retested in dose-response had high values; details: 5 µM

| SMILES | Percent Effect |
| --- | --- |
| CCCn1nccc1C(=O)N1CCN(C(=O)C2CC2)[C@@H]2CS(=O)(=O)C[C@@H]21 | 17.33% |
| Cc1ccc(C(=O)N2CCN(CCCSCC#N)CC2)o1 | -4.6% |
| c1ccc(-c2nc3c(c(NCc4nnc5n4CCC5)n2)CCNC3)cc1 | 90.53% |
| CN1CC(C(=O)NCc2ccc(Br)cc2F)CC1=O (centres undefined) | 97.3% |
| N#Cc1cn(C2CC2)c(=O)n(Cc2ncc(-c3cccs3)o2)c1=O | 18.42% |
| Cc1cc(CN(C)Cc2cnc3c(c2)c(C)nn3C)no1 | -2.389% |
| CCCC(=O)N1CCC(c2nn(C)c(=O)n2-c2ccccc2)CC1 | 0.6972% |
| COCCC(=O)N1CCCC1c1csc(Nc2ncccn2)n1 (centres undefined) | 107% |
| N#Cc1ccc(C(=O)N2CC(c3nc(-c4ncccn4)no3)C2)cc1 | 10.08% |
| O=C1CCCCN1CCCNCc1cnc(C2CCC2)s1 | -10.31% |
| COCCN1CC2(CCC1=O)CCN(Cc1nnc(C)o1)CC2 | 2.828% |
| CCNC(=O)N1CCC2(C1)c1ccccc1S(=O)(=O)N2CCC(C)C (centres undefined) | -10.03% |
| Cc1ccc(S(=O)(=O)N2CCN(CCCn3ccnc3)CC2)cc1 | -7.959% |
| CO[C@H]1CC[C@H]2[C@H]1OCCN2CCOCc1ccccc1.O=C(O)C(F)(F)F | -1.824% |
| CCC(=O)N1CCC(Cc2cnc(Nc3cnccn3)cn2)CC1 | 88.17% |
| Cc1cc(CCC(=O)Nc2nncs2)nc(C2CCCN2)n1.Cl (centres undefined) | 92.36% |
| O=C(NCCO)Nc1cccc(Cl)c1SC(F)F | 0.2889% |
| COc1cccc(C(C(=O)O)N2CCCN(c3ccnc(C)c3)CC2)c1 (centres undefined) | 11.66% |
| CCOc1ccccc1N(C)C(=O)c1cscn1 | 11.28% |
| CCc1cc(CN(C)C(=O)CN2CC3(CCNCC3)OC2=O)on1 | 3.162% |
| Cc1ccc(S(=O)(=O)NCCCN2CCC(O)CC2)c(F)c1 | 10.81% |
| CCCN(CC(F)F)C(=O)CCc1c(C)nc2cc(O)nn2c1C | 131.4% |
| CCNC(=O)[C@@H]1C[C@@H](N)CN1Cc1ccc(-c2ccccc2C#N)o1 | -0.5053% |

| SMILES | Percent Effect |
| --- | --- |
| Cc1ccc(-c2nc(C(=O)N3CCCCC3CNS(C)(=O)=O)cs2)cc1 (centres undefined) | 5.411% |
| Cn1ncc(C(=O)N2CCCC(n3cccn3)C2)c1C1CC1 (centres undefined) | 3.227% |
| CC(C)C(C(N)=O)c1cccc(Cl)c1 (centres undefined) | -0.9613% |
| O=C(NCCN1CCOCC1)c1ccc(-n2ccc3ccccc32)s1 | -14.37% |
| CN(Cc1ccccc1CN1CCCC1)C(=O)c1c(O)cccc1O | -3.98% |
| CC(=O)NCc1ccc(C(=O)N2CCCC2c2c(C)nn(C)c2C)o1 (centres undefined) | 97.07% |
| Cc1cccc(S(=O)(=O)N2Cc3c(CN(C)C)nn(C)c3C2)c1 | -7.774% |
| CC(C)CCC(=O)N1CC[C@@H]2[C@H](CC1)N(S(C)(=O)=O)CCS2(=O)=O | 94.59% |
| COCCNC(=O)C1CN(Cc2ccncc2)Cc2ccnn2C1.O=C(O)C(F)(F)F.O=C(O)C(F)(F)F.O=C(O)C(F)(F)F (centres undefined) | 13.9% |
| Nc1nc(CN2CCOC(Cn3cncn3)C2)nc2ccccc12 (centres undefined) | -0.7232% |
| Cc1ccc(C(=O)N2C[C@H]3CCCC(OCc4cccnc4)[C@H]3C2)cn1.O=C(O)C(F)(F)F.O=C(O)C(F)(F)F (some centres undefined) | -3.164% |
| CCOC[C@@H]1CC[C@H]2[C@H](CCN2S(=O)(=O)Cc2ccccc2)O1 | -7.135% |
| O=C(NC1CCCC1)N1C[C@H]2CN(c3ccccn3)C[C@@]2(C(=O)O)C1 | -9.055% |
| COCCNC(=O)Cn1ccc2sc(C)cc2c1=O | 165.3% |
| CCC(NC(=O)Nc1ccc(OC)c(C)c1)c1noc(C)n1 (centres undefined) | -4.029% |
| Cc1n[nH]c(C(=O)N2CCCC(C)CC2)c1Br (centres undefined) | 10.78% |
| CCn1cc(CN2CCC(CN3CCCCC3)CC2)cc1C#N | -0.8018% |
| O=C(NCCc1cccs1)NC1CCN(c2ncccn2)CC1 | 110.6% |
| O=C(c1ccc2sccc2c1)N1CCC(C(=O)O)(n2cccn2)CC1 | -6.348% |
| Cc1ncsc1CNc1cc(N2CCCC2CO)ncn1 (centres undefined) | 92.3% |
| COCCN(Cc1ccc(C)o1)C(=O)Nc1ncc(C)s1 | 4.146% |
| COc1cc(N2C[C@@H]3COC[C@@H](Cc4nnc(C)o4)[C@@H]3C2)ncn1 | 80.24% |
| O=C(NCc1cccc(F)c1)c1cccc(C(=O)N2CCCC2)n1 | 8.268% |

| SMILES | Percent Effect |
| --- | --- |
| CC(NCCc1nccn1Cc1ccccc1)c1ccsc1 (centres undefined) | 1.494% |
| COc1ccc(CCN2CC(c3nc(CSC)no3)CCC2=O)cc1 (centres undefined) | -1.637% |
| O=C(O)c1csc(S(=O)(=O)Nc2cccc(OC(F)F)c2)c1 | -1.91% |
| CC(C)NC(=O)N1CCC2(CC(=O)N(c3cccc(C#N)c3)C2)C1 (centres undefined) | -3.038% |
| O=C(O)C(F)(F)F.O=C(c1cccs1)N1CCOCC2(C1)CN(c1cccnc1)C(=O)CO2 (centres undefined) | 114.5% |
| COc1c(CNC2CCc3c(F)cccc32)c(C)nn1C.Cl (centres undefined) | 125.6% |
| CCOc1ncccc1NC(=O)NC1CCCN(S(C)(=O)=O)C1 (centres undefined) | 87.05% |
| Cc1nn(CC(=O)N2CCCCC2Cn2cccn2)c(C)c1Cl (centres undefined) | -2.313% |
| Cc1nccn1CCC1CCCCN1C(=O)c1ccc(N(C)C)cc1 (centres undefined) | 11.5% |
| CC1c2ncc(COc3cccnc3)n2CCN1C(=O)C1=CCCC1.O=C(O)C(F)(F)F (centres undefined) | 6.564% |
| CC(C)c1nc(CN2CCCN(Cc3nnc(C4CC4)o3)CC2)no1 | 0.1522% |
| COCc1ccccc1NC(=O)NCc1ccc(OCC2CC2)nc1 | 7.542% |
| CCc1cc(NCC(N)=O)nc(N2CCCCC2)n1 | 3.256% |
| CCCN(CC(=O)OC)C(=O)c1sc(C)nc1C | 1.933% |
| Cc1nnc(CN2CCC(Oc3ccc(C)c(C)c3)CC2)o1 | -18.16% |
| CCC(C)N(Cc1sccc1C)C(=O)c1ccc2cccnc2n1 (centres undefined) | 114.4% |
| CC(=O)c1ccc(Cl)c(Cl)c1OCC(=O)NC(N)=O | 29.22% |
| CN(C)Cc1cn2c(n1)CN(C(=O)Cc1ccsc1)CC2.O=C(O)C(F)(F)F | 96.46% |
| Cc1ccc(CNC2CCN(CCc3ccncc3)CC2)s1 | -7.206% |
| CC(C)CC(NC(=O)c1cc(-c2cccn2C)n[nH]1)c1ncnn1C (centres undefined) | 13.42% |
| COCc1cccc(CNCc2c(C)nn(C)c2N(C)C)c1 | -4.219% |
| CC(C)(C)c1n[nH]c(C2CN(CCc3cccs3)CCO2)n1 (centres undefined) | 121.2% |
| Cc1ccc(CN2CC3(CCNCC3)CCC2=O)c(F)c1F | -4.713% |
